Screening data deposited in PubChem by several laboratories.
HIF-2a inh = blocks HIF-2a reporter activity; 786-0 RCC cells HIF-2a reporter, luciferase luminescence, overnight; inhibition, % at 18.8 µM; hit rate 0.72% among 360,000; AID 624352;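 active = inhibition of the luminescence signal of 40% or more relative to plate controls, in a single-dose primary screen at 18.75 µM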
KKLEB cytotox = counter-screen for CF NF-kB inhibitors: cytotoxicity. KKLEB CF airway cells viability, ATPlite luminescence, overnight; active compounds read low; cells stimulated with P. aeruginosa culture filtrate. activity change (cytotoxicity), % at 5 µM. hit rate 0.36% among 360,000. AID 602141;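 active = corrected activity change at or below -50% at 5 µM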
Peg3 promoter = inhibitors of Peg3 promoter | HeLa PEG-Prom luciferase reporter, luminescence, overnight | hit rate 1.7% among 360,000 | inhibition, % at 20 µM;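 active = inhibition of at least 50% at 20 µM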
TRPM1 prom inh = inhibitors of MITF-driven TRPM1 promoter in melanoma cells | SK-MEL-5 TRPM1 promoter luciferase, 24 h | inhibition, % at 12.5 µM | hit rate 0.83% among 330,000;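 active = mean inhibition across replicates of 60% or more, whatever share of single replicates reaches that level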
CF NFkB block = inhibitors of cystic fibrosis induced NF-kB. KKLEB NF-kB-GFP reporter, PAF-induced, GFP fluorescence overnight. inhibition, % at 5 µM. hit rate 0.86% among 360,000. AID 588850;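 active = at least 50% inhibition at 5 µM, scaled per plate between neutral and stimulator controls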;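 note: PAF is a Pseudomonas aeruginosa culture filtrate used as stimulus; plate controls were PAF-stimulated DMSO wells for no effect and unstimulated DMSO wells for full effect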
Shn3 3UTR inh = Schnurri-3 reporter inhibition in Clone20 osteoblasts; Clone20 osteoblast Shn3 3'UTR firefly luciferase, 24 h; AID 588674; inhibition, % at 12.5 µM; hit rate 0.52% among 360,000;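 active = mean inhibition of at least 75% with every replicate also reaching 75%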;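 note: 0% = median of neutral control wells and 100% = pilot-screen positive control compound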
CF NFkB inh conf = confirmation of cystic fibrosis induced NF-kB inhibitors; KKLEB CF airway cells, PAF-induced NF-kB-GFP fluorescence, overnight; shares compounds with CF NFkB block; AID 602472; hit rate 64% among 1,300; inhibition, % at 5 µM; in the data active = inhibition above about 40%;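 note: stimulus PAF is a Pseudomonas aeruginosa filtrate and not platelet activating factor; plate controls were DMSO wells with stimulus for no effect and unstimulated DMSO wells for full effect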
* = called active by the depositor; nt = no result given. Only some compounds are listed: those with a hit (about 2.8% of all), similar ones and a draw of the others.

SMILES	HIF-2a inh	KKLEB cytotox	Peg3 promoter	TRPM1 prom inh	CF NFkB block	Shn3 3UTR inh	CF NFkB inh conf
CC(C)C[C@H](NC(=O)c1nc[nH]c1C(=O)NCCCCCNC(=O)OC(C)(C)C)C(=O)OCc1ccccc1	16	-7	12	11	-9	-9	nt
CCOC(=O)Oc1c(OC)cc(C(=O)O[C@@H]2C[C@@H]3CN4CCc5c([nH]c6cc(OC)ccc56)[C@H]4C[C@@H]3[C@H](C(=O)OC)[C@H]2OC)cc1OC	15	11	26	33	77*	93*	87*
COc1ccc(-c2csc3ncnc(NCCN4CCOCC4)c23)cc1	33	-17	30	1	56*	22	82*
CN(C)c1ccc(C(=O)OCc2ccccc2)cc1	-229	-11	-188	-63	-3	-41	nt
CCCC(=O)Oc1ccc(C2NC(=O)c3ccccc3O2)cc1 (stereo not given)	9	1	9	-6	6	-13	nt
COCCN(C(=O)Cc1cccs1)C(C(=O)NCc1ccc(OC)cc1)c1ccc(OC)cc1 (stereo not given)	10	9	10	9	-13	16	nt
O=C(O)CCSc1nc2ccccc2n1-c1ccccc1	27	24	19	-2	56*	8	19
COCCCN1C(=O)C(CC(=O)NCc2cccc3ccccc23)CC(C(=O)N(C)C)=C1C (stereo not given)	0	-2	-2	nt	13	-14	nt
O=C(C=Cc1ccccc1O)c1ccccc1O	-5	-45	19	25	71*	-54	13
c1ccc(CNc2nc(-c3ccccc3)nc3ccccc23)cc1	-2	-6	15	-9	5	4	nt
COC(=O)c1cccc(Nc2nc(-c3cccnc3)nc3ccccc23)c1	-5	-12	43	12	34	15	nt
COC(=O)c1sc2nc(C)cc(C)c2c1N	-73	16	-57	0	-24	-9	nt
COc1cccc(NC(=O)Nc2nnc(CC(=O)NCc3ccccc3)s2)c1	12	-2	8	-11	61*	9	80*
CN(C(=O)COC(=O)c1nc(Cl)c(Cl)c(Cl)c1Cl)C1CCS(=O)(=O)C1 (stereo not given)	40	-46	107*	94*	79*	65	-16
c1csc(Cc2nn3c(-c4ccncc4)nnc3s2)c1	18	5	-5	-13	50*	6	49*
O=C(Nc1ccccc1F)c1csc(COCCO)n1	-160	-12	-170	nt	20	-56	nt
COc1ccc(-c2cn[nH]c2-c2ccc(OCc3ccc([N+](=O)[O-])cc3)cc2O)cc1	-1	2	-1	-21	70*	66	82*
O=C(Nc1cccc(-c2cnc3ccccc3n2)c1)c1ccccc1	-41	-4	-21	-4	-14	-25	nt
NC(c1ccccc1)c1csc(NC(=O)Nc2cccc(Cl)c2)n1 (stereo not given)	-28	-1	108*	nt	59*	0	59*
O=C(NCCCSc1ccccc1)c1cc(Cl)ccc1O	-22	-39	36	0	58*	21	76*
Cc1ncc(CO)c2c1Oc1nc(-c3ccccc3F)nc(SCC(=O)N(C)c3ccccc3)c1C2	25	-28	85*	16	94*	26	96*
CSc1ccccc1NC(=O)CN(C)C(=O)Cc1c(F)cccc1Cl	12	-4	1	6	2	6	nt
Cc1ccccc1C1=NC(C(F)(F)F)(C(F)(F)F)c2c(n(C)c(=O)n(C)c2=O)N1	5	-7	14	4	5	-5	nt
O=C(NCCc1c[nH]c2ccccc12)c1ccc([N+](=O)[O-])o1	5	-8	3	nt	70*	-6	43*
C[C@H]1CN([C@@H](C)CO)C(=O)CCCn2nncc2CO[C@H]1CN(C)S(=O)(=O)c1ccc(-n2cccn2)cc1	4	18	-1	nt	-38	-7	nt
SMILES	HIF-2a inh	KKLEB cytotox	Peg3 promoter	TRPM1 prom inh	CF NFkB block	Shn3 3UTR inh	CF NFkB inh conf
COc1ccc(NC(=O)CSCC(=O)Nc2cccc3ncccc23)cc1	8	20	9	-5	-35	-21	nt
CCN1CCN(Cc2ccc(NC(=O)c3ccc(C)c(NC(=O)c4csc(-c5ccncc5)n4)c3)cc2C(F)(F)F)CC1	22	-8	-9	49	71*	-1	46*
O=c1cc(-c2ccc([N+](=O)[O-])cc2)c2ccc(O)cc2o1	11	14	49	-7	53*	-13	25
O=C(c1[nH]c(C(F)(F)F)nc1-c1ccccc1)N1CCN(c2c(Cl)cncc2Cl)CC1	-1	-8	12	nt	64*	-2	57*
COc1cccc(-c2ccc3ncnc(NCc4cccs4)c3c2)c1	21	-7	31	7	61*	-15	85*
C#CCN(C[C@@H]1[C@@H](OC(=O)NCc2ccco2)[C@@H](OC(=O)NCc2ccco2)Cn2c(=O)n(CCCCCC)c(=O)n21)S(=O)(=O)c1ccc(C)cc1	-1	7	-10	nt	28	27	nt
Cc1ccc(S(=O)(=O)c2c(C(=O)c3ccccc3)cnc3cc4c(cc23)OCCO4)cc1	8	-44	26	-3	51*	-4	-35
O=C1CN(c2ccccc2)C(=S)N1C(=O)c1ccc(Br)cc1	-315	12	-282	-72	-5	-72	nt
CN1C(=O)N(CC(=O)N2CCN(S(=O)(=O)c3ccc(Cl)s3)CC2)C(=O)C12CCCCC2	9	4	18	nt	17	4	nt
Cc1ccc(S(=O)(=O)N(C)C)cc1NC(=O)COC(=O)CCC1CCCCC1	0	-12	-1	10	0	11	nt
CS(=O)(=O)Nc1ccccc1C(=O)OCC(=O)NCc1cccs1	6	-14	2	8	51*	1	7
O=C1CC2CCCC(C1)S2=O (stereo not given)	7	4	4	nt	-6	-10	nt
O=C(COC(=O)c1cccc(S(=O)(=O)N2CCCCC2)c1)NCc1cccc(Cl)c1	3	10	7	nt	-21	1	nt
CNc1ccc2ncc(-c3ccc(OC)c(OC)c3)n2n1	17	-19	28	nt	76*	29	104*
CCOC(=O)N1CCN(C(=O)C(C)N(c2ccc(Oc3ccccc3)cc2)S(C)(=O)=O)CC1 (stereo not given)	6	-2	16	22	-5	36	nt
CC(c1ccccc1)N1C(=O)c2ccc(C(=O)Nc3ccc(Br)cc3C(=O)O)cc2C1=O (stereo not given)	-3	-4	10	-3	60*	4	44*
CCN(CC)C(=O)[C@H]1C[C@H](CC(=O)NCc2ccco2)C(=O)N2CCc3c([nH]c4cc(CCC(=O)N(C)C)ccc34)[C@]12C	-1	13	-1	-9	10	-12	nt
COc1ccc(-c2cc(=O)oc3cc(OC(=O)C4CCCCC4)ccc23)cc1	-7	0	-13	0	74*	8	84*
Cc1c2ccccc2nc2c(F)c(NCCO)c(F)c(F)c12	-35	-7	-108	-25	-2	-2	nt
COc1ccc(-c2csc(/C(C#N)=C\c3ccc(O)c([N+](=O)[O-])c3)n2)cc1OC	-51	-2	50	4	79*	-8	80*
